Mtb FBA inh – Mtb fructose-bisphosphate aldolase inhibition; 360,000 tested, 2.3% active; P9WQA3; AID 588726; purified M. tuberculosis FBA, fluorescence read-out; inhibition, % at 1 µM; in the data active means inhibition above about 27%
GDH-TPI inh – inhibits GDH-TPI coupling enzymes, artifact for Mtb FBA screen; GDH-TPI coupled enzyme counterscreen, NADH absorbance; 360,000 tested, 1.2% active; inhibition, % at 4.8 µM; in the data active means inhibition above about 30%
BoNT-F LC inh – blocks Botulinum neurotoxin F light chain protease; Multiplex microsphere protease cleavage assay, flow cytometry; inhibition, % at 10 µM; 360,000 tested, 0.22% active; AID 588497; in the data active means inhibition above about 35%, passing the limit was not always enough; inconclusive means no clear call, values can overlap the other calls
BoNT-A LC inh2 – BoNT A light chain protease inhibition; 360,000 tested, 0.17% active; inhibition, % at 10 µM; AID 588499; multiplex microsphere protease substrate cleavage, flow cytometry
Anthrax LF inh2 – anthrax lethal factor protease inhibition; P15917; multiplex microsphere protease cleavage assay, LF; inhibition, % at 10 µM; 360,000 tested, 0.12% active; AID 588501
Bead autofluor – counter-screen for toxin protease inhibitors: compound fluorescence; 360,000 tested, 3.1% active; compound autofluorescence counterscreen, microsphere flow cytometry; stronger effect = higher value; fluorescence intensity (no concentration beside the values); in the data active means fluorescence intensity above about 16000; inconclusive means no clear call, values can overlap the other calls
Of the large screens only hits and unclear results are named; the others gave an inactive call. Hits are enriched below; roughly 6.7% of the tested compounds scored in any of these assays. Unless noted, no stated cut-off is given here; in the data, active means inhibition above about 30%; inconclusive means no clear call, values can overlap the other calls; inactive means below that.

NC(=O)c1ccc(NC(=O)C#Cc2ccccc2)cc1	none
CCN1C(=O)C(CC(=O)Nc2ccc(OC)cc2)N(Cc2cccnc2)C1=S (stereo not drawn)	none
c1ccc(C2NCCc3ccccc32)cc1 (stereo not drawn)	none
CC1CCCCN1S(=O)(=O)c1ccc(NC(=O)CSc2nnnn2C)cc1 (stereo not drawn)	BoNT-A LC inh2 inconclusive, Bead autofluor 21890
O=C(O)c1ccc(NC(=S)NC(=O)c2ccc3ccccc3c2)cc1	none
N#Cc1cc(-c2ccccc2)cnc1Sc1ccc(Cl)cc1	Bead autofluor 24808
Cc1[nH]c(=O)[nH]c(=O)c1C=CC(=O)NC(CO)CS(=O)Cc1ccccc1 (stereo not drawn)	none
c1nc(NC2CCCCC2)c2[nH]cnc2n1	Bead autofluor 19676
Cc1cc2c(=O)n(NC(N)=O)c(C)nc2s1	Mtb FBA inh 150.5
CC(=O)Nc1cccc(-c2ccnc3c2CC(C)(C(=O)NC(C)C)O3)c1 (stereo not drawn)	none
O=C(Nc1c(F)cc(F)cc1Br)C1CCCO1 (stereo not drawn)	Bead autofluor 25313
CC(C)(C)OC(=O)NCc1ccc(CNC(=O)c2nc[nH]c2C(=O)NCc2ccc(CNC(=O)OC(C)(C)C)cc2)cc1	none
CCOC(=O)C(=O)NCC1CCCN1S(=O)(=O)c1cccs1 (stereo not drawn)	none
COc1cc(C(C)=O)ccc1OCC(O)CNCC1(N2CCCCC2)CCCCC1 (stereo not drawn)	none
Cc1cc2nccc(-c3ccccn3)n2n1	none
CCCCC1CCC(C(=O)Nc2ccc(S(=O)(=O)Nc3nccs3)cc2)CC1 (stereo not drawn)	BoNT-A LC inh2 inconclusive, Bead autofluor 24211
CCn1c(SC/C=C/c2ccccc2)nnc1-c1cccs1	Bead autofluor 20863
O=S(=O)(Nc1cccc(-c2ccc(N3CCCCCC3)nn2)c1)c1ccc(C(F)(F)F)cc1	none
O=C(Nc1cccc(-c2nnc(-c3ccccc3)o2)c1)c1ccc(Br)o1	none
Cc1nc(N2CCN(C)CC2)c2sc(=S)n(-c3ccccc3)c2n1	GDH-TPI inh 38
CN(C)c1ccc(C(O)P(=O)(OC2CCCCC2)OC2CCCCC2)cc1 (stereo not drawn)	none (no result: BoNT-F LC inh, BoNT-A LC inh2, Anthrax LF inh2, Bead autofluor)
COc1ccc(/C=N/Nc2nnc(-c3ccccc3)c(=O)[nH]2)cc1	GDH-TPI inh 35.4
CCOc1ccc(/C=N/Nc2cc(N3CCOCC3)nc(C)n2)c(O)c1	GDH-TPI inh 34
Cc1ccc(C)c(NC(=O)CCN2C(=O)c3ccccc3C2=O)c1	none
Cc1nc2ccc(NC(=O)CCS(=O)(=O)c3ccccc3)cc2s1	none
Cc1ccc(C(=O)/C=C/c2ccc(-c3ccc(C)cc3)o2)cc1	BoNT-A LC inh2 40.9
COc1cc(/C=C2\SC(=S)N(CCC(=O)Nc3ccccc3O)C2=O)cc(OC)c1OC	BoNT-F LC inh inconclusive
O=C1C2CC=CCC2C(=O)N1c1ncn[nH]1 (stereo not drawn)	Bead autofluor 16218
COc1ccccc1CNc1ncnc2cc(OC)c(OC)cc12	none
O=C(O)c1ccc(NS(=O)(=O)c2cccc(S(=O)(=O)c3ccc(Cl)c(Cl)c3)c2)cc1	none (no result: Mtb FBA inh, GDH-TPI inh)
COc1cccc(C2=CC(=O)CC(C)(C)C2)c1	none
O=C(COc1ccc(/C=C2/NC(=O)NC2=O)cc1)Nc1ccc(F)cc1	none
COc1cccc(-c2c(NC(=O)c3ccco3)n(-c3ccc(C)cc3)nc(C)c2=O)c1	Bead autofluor 16965
CCN(CC)c1nc(N)c2c(N)n(-c3ccccc3C)c(=S)c(C#N)c2c1C#N	GDH-TPI inh 44
O=c1oc2cc(OCc3ccc(F)cc3F)ccc2cc1-c1ccccn1	none
Cc1ccc(-n2c(=O)c3sccc3n(CC(=O)N3CCCC3)c2=O)cc1	none
O=C(/C=C/c1ccc(Br)cc1)Nc1ccc(S(=O)(=O)Nc2ncccn2)cc1	none
CNC(=O)c1ccsc1NC(=O)c1ccc(S(=O)(=O)N2CCCc3ccccc32)cc1	none
Nc1nc2nn(-c3ccccc3)nc2c(=O)[nH]1	Mtb FBA inh 199
CCS(=O)(=O)N1CCC(C(=O)NCCN2CCN(Cc3ccccc3)CC2)CC1	none
Cc1ccc(-c2nc(=S)c3c(n2Cc2ccco2)CCCC3)cc1	none
CCC(C)N1CCN(C(=O)C2CCN(S(=O)(=O)c3c(C)noc3/C=C/c3ccco3)CC2)CC1 (stereo not drawn)	GDH-TPI inh 37.9
O=C(Cn1[nH]c(=O)c2ccccc2c1=O)NC1CCCCCC1	none
CC(CC(=O)NCc1ccccc1)C1CCCO1 (stereo not drawn)	Bead autofluor 19114
Cc1cc(C)c2nc(N3CCOCC3)c(C#N)cc2c1	BoNT-F LC inh inconclusive
Cc1cc(=O)oc2cc(OCC3CC(c4ccc(Br)cc4)=NO3)ccc12 (stereo not drawn)	Bead autofluor 19620
O=C(Nc1ccc2c(c1)OCCO2)c1cccc(S(=O)(=O)N2CCOCC2)c1	Bead autofluor 23080
FC(F)Sc1ccc(Nc2ncnc3nc[nH]c23)cc1	BoNT-A LC inh2 inconclusive, Bead autofluor 23588
CCc1ccccc1N1CC(C(=O)Nc2nccs2)CC1=O (stereo not drawn)	none
COC(=O)c1ccc2nc(-c3ccc4c(c3)OCO4)cn2c1	none
Cc1cccc(NC(=S)NNC(=O)c2csc3c2CCCC3)c1	Bead autofluor 16967
Cc1ccc(-n2c(C)nc3ccccc3c2=O)cc1C	none
c1ccc(CNn2nnnc2-c2ccccc2)cc1	Bead autofluor 19323
Cc1cc(NC(=O)CSc2ccc(Cl)cc2)no1	Bead autofluor 22791
O=C(COc1cccc(C(F)(F)F)c1)Nc1ccc(S(=O)(=O)N2CCCCC2)cc1	Bead autofluor inconclusive
O=C(Nc1ccc(S(=O)(=O)Nc2ccccn2)cc1)c1cccc([N+](=O)[O-])c1	none
O=[N+]([O-])c1ccc(N/N=C\c2cccnc2)nc1	none
COc1ccc(-c2c(C)c3ccc(O)cc3oc2=O)cc1OC	Mtb FBA inh active
O=S1(=O)CC/C(=N/Nc2ccc(C(F)(F)F)cn2)c2cc(F)ccc21	none
CCCCOc1ccc(C2C3CN(C(=O)OCC)CC=C3C(C#N)=C(N)C2(C#N)C#N)cc1OC (stereo not drawn)	Bead autofluor 23656
CN(/N=C/c1ccccc1O)C(=S)c1ccccc1	GDH-TPI inh 32, BoNT-F LC inh inconclusive
N#Cc1cc2cc3c(cc2nc1N1CCOCC1)OCO3	Mtb FBA inh 112
COc1ccc(/C=N/NC(=O)CCCCCNC(=O)c2ccccc2)cc1	none
COc1ccc(C2C3=C(CCCC3=O)N(CC(=O)O)C3=C2C(=O)CCC3)cc1Br	Mtb FBA inh 135
O=C(C1CCN(S(=O)(=O)N2CCOCC2)CC1)N1CCC2(CC1)OCCO2	Bead autofluor 22049
Cc1ccc(N(Cc2ccccc2F)S(C)(=O)=O)c(C)c1	none
CC1(C)Cc2c(c(-c3ccco3)nc3sc4c(NCC5CCCO5)ncnc4c23)CO1 (stereo not drawn)	none
O=C(CSc1ccc2nnc(-c3ccc(F)cc3)n2n1)NCC1CCCO1 (stereo not drawn)	BoNT-A LC inh2 inconclusive
CN1C(=O)C(=Cc2ccc(N3CCCCC3)o2)C(=O)N(C)C1=S	BoNT-F LC inh 100
COc1ccc(C2=CC(=O)CC(C)(C)C2)cc1OC	GDH-TPI inh 35.2
O=C(NC1CCCCC1)C1CCN(S(=O)(=O)c2cccs2)CC1	none
CCN1CNC(=S)N(c2cc(C)ccc2C)C1	BoNT-A LC inh2 inconclusive, Bead autofluor 21089
O=C(Nc1ccc2oc(-c3ccc4ccccc4c3)nc2c1)c1ccc2c(c1)OCCO2	none
